TROY NFkB inh: blocks TROY-dependent signaling in reporter cells | inhibition, % at 10 µM | Q293 LMP1-TROYcd NF-kB luciferase reporter, 4 h | AID 1347056 | 360,000 compounds, 0.98% hits;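 active = compounds whose plate-normalised and pattern-corrected inhibition of the luciferase reporter signal at the single screening dose is 50% or more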
TWEAK Fn14 block: TWEAK-Fn14 signaling inhibition | TWEAK-stimulated Fn14 reporter cells, luciferase luminescence, 8 h | inhibition, % at 10 µM | 360,000 compounds, 2% hits | AID 1159606; in the data active = inhibition above about 50%
Peg3 prom inh-1: Peg3 promoter activity inhibition. HeLa PEG-Prom luciferase reporter, luminescence, overnight. inhibition, % at 20 µM. 360,000 compounds, 1.7% hits;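 active = inhibition of at least 50% at 20 µM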
CF NFkB block: blocks PAF-induced NF-kB reporter in cystic fibrosis cells. 360,000 compounds, 0.86% hits. AID 588850. inhibition, % at 5 µM. KKLEB NF-kB-GFP reporter, GFP fluorescence overnight;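 active = at least 50% inhibition at 5 µM, scaled per plate between neutral and stimulator controls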;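 note: PAF is a Pseudomonas aeruginosa culture filtrate used as stimulus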
HIF-2a inh: HIF-2a inhibition; 786-0 RCC cells HIF-2a reporter, luciferase luminescence, overnight; inhibition, % at 18.8 µM; 360,000 compounds, 0.72% hits; AID 624352;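 active = inhibition of the luminescence signal of 40% or more relative to plate controls, in a single-dose primary screen at 18.75 µM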
KKLEB cytotox: CF airway cell cytotoxicity counter-screen; 360,000 compounds, 0.36% hits; KKLEB CF airway cells viability, ATPlite luminescence, overnight; active compounds read low; cells stimulated with P. aeruginosa culture filtrate; activity change (cytotoxicity), % at 5 µM;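 active = corrected activity change at or below -50% at 5 µM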
Peg3 prom inh-2: confirmation of Peg3 promoter inhibitors. shares compounds with Peg3 prom inh-1. HeLa PEG-Prom luciferase reporter, luminescence, overnight. inhibition, % at 20 µM. 1,300 compounds, 84% hits;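 active = at 20 µM dose, 40% or more inhibition averaged across four replicates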
Large screens that a line does not name were inactive (follow-up assays come after a bar, where shown); ! = a repeat was not active. An excerpt weighted towards active compounds, which were near 3.9% of everything screened.

COC(=O)C1=C(C)N(CCc2ccccc2)C(=O)C1	none
Oc1ccc(C[C@H]2CNCCN2CCc2cc(C(F)(F)F)cc(C(F)(F)F)c2)cc1	Peg3 prom inh-1 58.4 | Peg3 prom inh-2 81.9
O=C(CN1CCN(Cc2ccccc2Cl)CC1)N/N=C/C=C/c1ccccc1[N+](=O)[O-]	none
COc1cccc(CNc2nc(NCC3CC3)nc3ccsc23)c1OC	none
C/C(=N\N=C\c1ccc(N(C)C)cc1)c1cccc([N+](=O)[O-])c1	none
COc1ccccc1C(=O)NCC(=O)Nc1ccc2c(c1)OCO2	none
CCN1CCN(c2ccc(S(=O)(=O)N3CCOCC3)cc2NC(=O)/C=C/c2ccc([N+](=O)[O-])cc2)CC1	Peg3 prom inh-1 69.6 | Peg3 prom inh-2 74.9
Cc1cccc(-c2n[nH]c(=S)n2C)c1	none
CCOC(=O)c1c(C)[nH]c(C)c1S(=O)(=O)N1CCC(c2ccccc2)C1 (stereo unspecified)	none
CCCC(=O)Nc1cc(-c2nnc(OC)c3ccccc23)ccc1N1CCOCC1	none
O=C(Nc1nc(-c2ccco2)cs1)c1ccccc1	none
CN1C/C(=C/c2ccccc2[N+](=O)[O-])C(=O)/C(=C\c2ccccc2[N+](=O)[O-])C1	Peg3 prom inh-1 96 | Peg3 prom inh-2 100
CCN(Cc1ccccc1)c1ccc(/C=N/NC(=O)c2cccc(S(=O)(=O)N3CCOCC3)c2)cc1	TWEAK Fn14 block 69
O=C1N(c2ccccc2C(F)(F)F)O[C@@]1(c1ccccc1)C1CCCC1	Peg3 prom inh-1 69.5
COc1ccc(C(=O)Oc2c(C)occc2=O)cc1OC	none
CCOc1ccc(OCc2cccc(C(=O)O)c2)cc1	Peg3 prom inh-1 100.0, HIF-2a inh 89.5 | Peg3 prom inh-2 95.6
c1cn(-c2ccc(-c3ccnc4ncnn34)cc2)cn1	none
Cc1ccc(OCC(=O)Nc2cccc(-c3nnc(-c4ccccc4)o3)c2)c(C)c1	none
CCOc1ccc(/C=N/NC(=O)c2nnn(-c3nonc3N)c2COc2ccc(F)cc2)cc1	Peg3 prom inh-1 54.2 | Peg3 prom inh-2 inactive
Cc1ccc2nc(/C(C#N)=C\c3ccc([N+](=O)[O-])o3)[nH]c2c1	TWEAK Fn14 block 99, Peg3 prom inh-1 105, KKLEB cytotox -68 | Peg3 prom inh-2 84
CCCn1c(=N)c(C#N)cc2c(=O)n3ccccc3nc21	none
CC(C)(C)OC(=O)C[C@@H]1C/C=C\C[C@H](CC(=O)N[C@H](CO)Cc2ccccc2)C(=O)N[C@@H](Cc2c[nH]c3ccccc23)COC1=O	none
COc1ccc2c(c1)sc1nc(-c3ccccc3)cn12	TROY NFkB inh 84, TWEAK Fn14 block 103, Peg3 prom inh-1 85, HIF-2a inh 78, KKLEB cytotox -96 | Peg3 prom inh-2 74
COc1ccc(C(=O)N/C(=C/c2cccs2)c2nc3ccccc3[nH]2)cc1OC	none
CCn1cc(C(=O)NCCC(C)C)c(=O)c2cc(F)c(N3CCN(C(=O)c4ccco4)CC3)cc21	Peg3 prom inh-1 64 | Peg3 prom inh-2 49
CC(Sc1n[nH]c(-c2cccs2)n1)C(=O)Nc1ccccc1F (stereo unspecified)	none
CCc1cccc(CC)c1N1C(=O)C2=C(SCCCS2)C1=O	none
CCOc1ccc(OCCC(=O)N(CCC2=CCCCC2)c2c(N)n(Cc3ccccc3)c(=O)[nH]c2=O)cc1	none
COc1ccccc1N1CCN(C2CCCN(C(=O)c3ccnc4ccc(C)cc34)C2)CC1 (stereo unspecified)	none
O=C(CN(C(=O)c1ccc(Cl)cc1)N1C(=O)C2C3C=CC(C3)C2C1=O)c1cccs1 (stereo unspecified)	none
O=C(Nc1ccccc1)c1nc[nH]c1C(=O)NCCCNC(=O)c1[nH]cnc1C(=O)Nc1ccccc1	Peg3 prom inh-1 62.7 | Peg3 prom inh-2 46.3
Cc1nc(C)c(C(=O)N/N=C/c2cc(Br)ccc2O)s1	Peg3 prom inh-1 50 | Peg3 prom inh-2 61
Cn1c(=O)c(C(=O)CCl)c(N)n(Cc2ccccc2)c1=O	Peg3 prom inh-1 68.8 | Peg3 prom inh-2 51.4
O=C(c1cc(Cl)nc2ccccc12)N1CCN(S(=O)(=O)c2cccc(F)c2)CC1	none
CC(=O)Oc1ccc2occ(C(=O)c3ccccc3)c2c1	none
Cc1csc(Nc2ccccc2)n1	none
O=C(CCN1C(=O)/C(=C/c2cccs2)SC1=S)N1CCCCC1	Peg3 prom inh-1 112.1 | Peg3 prom inh-2 91.6
CCOC(=O)c1ccc2ncc(C(=O)OCC)c(NCCN(C)C)c2c1	Peg3 prom inh-1 55 | Peg3 prom inh-2 55
COc1ccc(-n2nc(C(=O)Nc3ccc(OC)c(OC)c3)c3c4ccccc4n(C)c3c2=O)cc1	Peg3 prom inh-1 61.6, CF NFkB block 64.3, KKLEB cytotox -59.7 | Peg3 prom inh-2 inactive
CC(=O)c1ccc(OCC(=O)N(C2CCCCC2)C2CCS(=O)(=O)C2)cc1 (stereo unspecified)	none
CCOc1ccc(NC(=O)Nc2cccc(C(=O)O)c2)cc1	Peg3 prom inh-1 84.6, HIF-2a inh 87.7 | Peg3 prom inh-2 74.8
Cc1ccc(-c2nc(C(Cl)Cl)c3ccccc3n2)cc1	Peg3 prom inh-1 111 | Peg3 prom inh-2 99
COC1=C(Br)C(=O)c2ncccc2C1=O	Peg3 prom inh-1 100, HIF-2a inh 72 | Peg3 prom inh-2 99
O=C(O)c1ccc(N=Nc2c(O)[nH]c3ccccc23)cc1	TWEAK Fn14 block 89.7
CCc1ccc(OCCNc2cc(N3CCNC(C)C3)ccc2[N+](=O)[O-])cc1 (stereo unspecified)	Peg3 prom inh-1 100 | Peg3 prom inh-2 100
CN1CCC2(CC1)N=C(c1ccc(F)cc1)C(=S)N2C(=O)c1ccc(C(C)(C)C)cc1	Peg3 prom inh-1 70 | Peg3 prom inh-2 84
Clc1ccccc1/C=C/c1nc(-c2ccccn2)no1	TROY NFkB inh 77, TWEAK Fn14 block 102, Peg3 prom inh-1 61, HIF-2a inh 63 | Peg3 prom inh-2 47
COC(=O)C1=C(CN2CCCc3ccccc32)NC(=O)NC1c1ccc(F)cc1 (stereo unspecified)	TROY NFkB inh 63.7, TWEAK Fn14 block 85.1, Peg3 prom inh-1 81.3, HIF-2a inh 63.3 | Peg3 prom inh-2 66.6
Cc1ccccc1OCC(=O)Nc1cccc(C(=O)O)c1	TWEAK Fn14 block 59.0, Peg3 prom inh-1 84.4, HIF-2a inh 91.6 | Peg3 prom inh-2 84.8
COc1ccc(-n2c(Cc3cccn3C)nnc2SCC(=O)Nc2cccc(OC)c2)cc1	none
CCOc1ccc2nc(N/C(N)=N/C(=S)Nc3ccc(C)c(C)c3)nc(C)c2c1	none
CN(Cc1ccccc1)c1nc(-c2ccc([N+](=O)[O-])cc2)nc2ccccc12	none
